Test results taken from the supplement of paper PMC6555819.

How the values were obtained:
Test in all cases: PBM binding z-score (relative to random genomic background probes); higher = stronger binding; sequences stand for … in GC…GCGATTGACAGCGTAGAATGAAGG
[1] = tested on: FXR:RXRa (NR concentration 270 nM, RXRa partner concentration 90 nM)
Outline: (§1)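 Binding z-scores were set against random background probes. The data came from custom Agilent 4×180K protein-binding microarrays carrying double-stranded probes with 34-nt variable regions, incubated 1 h with ligand-free nuclear receptor dimers. Partner-specific antibodies detected binding, and scanned fluorescence was regression-normalized.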

[2] = tested on: LXRa:RXRa (NR concentration 270 nM, RXRa partner concentration 90 nM)
Outline: as §1

[3] = tested on: LXRa homodimer (NR concentration 270 nM)
Outline: as §1

[4] = tested on: LXRb:RXRa (NR concentration 270 nM, RXRa partner concentration 90 nM)
Outline: as §1

[5] = tested on: LXRb homodimer (NR concentration 270 nM)
Outline: as §1

[6] = tested on: PPARa:RXRa (NR concentration 270 nM, RXRa partner concentration 90 nM)
Outline: as §1

[7] = tested on: PPARg:RXRa (NR concentration 180 nM, RXRa partner concentration 90 nM)
Outline: as §1

[8] = tested on: PPARg:RXRa 270nM:90nM, anti-RXR (NR concentration 270 nM, RXRa partner concentration 90 nM)
Outline: as §1

[9] = tested on: PPARg:RXRa 30nM:10nM, anti-RXR (NR concentration 30 nM, RXRa partner concentration 10 nM)
Outline: as §1

[10] = tested on: PPARg:RXRa 90nM:30nM, anti-RXR (NR concentration 90 nM, RXRa partner concentration 30 nM)
Outline: as §1

[11] = tested on: PPARg:RXRa DBDmut IVT, anti-RXR (DBD mutation: RXRa K156A/R161A, NR concentration 270 nM, RXRa partner concentration 90 nM)
Outline: as §1

[12] = tested on: PPARg:RXRa IVT, anti-PPARg (NR concentration 270 nM, RXRa partner concentration 90 nM)
Outline: as §1

[13] = tested on: PPARg DBDmut:RXRa IVT, anti-PPARg (DBD mutation: PPARg1 K132A/R137A, NR concentration 270 nM, RXRa partner concentration 90 nM)
Outline: as §1

[14] = tested on: PPARg DBDmut IVT, anti-PPARg (DBD mutation: PPARg1 K132A/R137A, NR concentration 270 nM)
Outline: as §1

[15] = tested on: PPARg homodimer (NR concentration 180 nM)
Outline: as §1

[16] = tested on: PXR:RXRa (NR concentration 270 nM, RXRa partner concentration 90 nM)
Outline: as §1

[17] = tested on: PXR homodimer (NR concentration 270 nM)
Outline: as §1

[18] = tested on: RARa:RXR (NR concentration 270 nM, RXRa partner concentration 90 nM)
Outline: as §1

[19] = tested on: RARa homodimer (NR concentration 270 nM)
Outline: as §1

[20] = tested on: RARb:RXRa (NR concentration 270 nM, RXRa partner concentration 90 nM)
Outline: as §1

| Sequence | PBM binding z-score [1] | PBM binding z-score [2] | PBM binding z-score [3] | PBM binding z-score [4] | PBM binding z-score [5] | PBM binding z-score [6] | PBM binding z-score [7] | PBM binding z-score [8] | PBM binding z-score [9] | PBM binding z-score [10] | PBM binding z-score [11] | PBM binding z-score [12] | PBM binding z-score [13] | PBM binding z-score [14] | PBM binding z-score [15] | PBM binding z-score [16] | PBM binding z-score [17] | PBM binding z-score [18] | PBM binding z-score [19] | PBM binding z-score [20] |
| --- | --- | --- | --- | --- | --- | --- | --- | --- | --- | --- | --- | --- | --- | --- | --- | --- | --- | --- | --- | --- |
| GCATATTGGTAATACAAGGTGAAAGTCCGATTGT | 0.142 | -0.00547 | 0.127 | 0.0375 | -0.19 | 0.519 | 0.364 | 0.443 | 0.33 | 0.00917 | 0.078 | 0.938 | 1.13 | 0.842 | 0.326 | 0.0953 | 0.0473 | 0.645 | -0.0157 | 0.266 |
| CGAACTAGGTCATCCAGGACAGTCAATACATTGA | 4.68 | 3.11 | 0.817 | 2.43 | 0.306 | 5.03 | 7.74 | 6.5 | 3.94 | 6.22 | 8.57 | 8.35 | 3.88 | 2.33 | 1.98 | 2.25 | 1.6 | 2.83 | 0.712 | 3.95 |
| CAAACTAGGTCACAGAGGTCAAAGCCCGTGCGTA | 7.26 | 6.74 | 6.92 | 5.93 | 1.72 | 6.63 | 10.4 | 8.24 | 7 | 8.42 | 8.71 | 9.13 | 4.98 | 2.72 | 4.59 | 6.66 | 10.8 | 7.48 | 2.65 | 5.27 |
| GCTTGTAGATCAAGGTTAAGTAAGACTAAGCTAA | 0.31 | 0.866 | -0.213 | 0.847 | -0.28 | 1.8 | 1.15 | 2.27 | 0.377 | 1.78 | 1.5 | 1.73 | -0.282 | 0.512 | -0.0519 | 0.746 | -0.237 | 0.964 | -0.148 | 0.875 |
| ACTAGCAGGCCAATTTTGGGTCACTCAAACAAAG | 0.105 | 0.0624 | 0.139 | 0.747 | -0.68 | 1.8 | 0.396 | 0.508 | -0.304 | -0.0238 | 1.13 | 1.84 | 0.126 | -0.427 | 0.323 | 0.759 | -0.305 | 1.38 | -0.793 | 1.45 |
| GCTTACGCGTCAAAGGTTATAGCATGAATAGAAT | 1.21 | 1.97 | -0.0765 | 2.18 | -0.553 | 3.38 | 3.1 | 3.84 | 2.28 | 4.07 | -0.0505 | 0.407 | -0.0262 | 0.00309 | 1.46 | 2.22 | -0.288 | 3.3 | -0.0243 | 1.22 |
| CCAGACAGGTGTAAGGTAACTCAGTCTGGTACGC | -0.0338 | -0.35 | -0.126 | -0.421 | -0.449 | 0.0692 | 0.41 | 0.842 | -0.246 | 0.409 | -0.423 | -0.31 | -0.287 | -0.728 | 0.365 | -0.318 | -0.0688 | -0.0779 | -0.14 | -0.403 |
| GCTGACAGGTGAAACGCAGGTAACTCAGGGTGGC | -0.217 | 0.213 | -0.763 | -0.392 | -0.869 | 0.868 | 0.373 | -0.307 | -0.779 | -0.533 | 1.22 | 0.804 | -0.781 | -1.24 | -0.522 | -0.223 | -0.797 | 0.499 | -1.1 | 0.773 |
